Data on 24 compounds can be found in publication PMC12431657, “Discovery and mechanistic insights of dibenzoylmethane as a broad spectrum inhibitor of coronavirus” (PLOS Pathogens, 2025).

Where two headings read alike, the source gives them in different places. In all, about 3,300 compounds went through this assay and about 60 (2%) showed an effect of 50% or more. Many of the other results were omitted from the sample, so strong results are more common in it than they were.

The test system of this test is HCoV-OC43. Details: species or system RD; HTS, protection from HCoV-OC43 induced cell death, luminescent cell viability (CellCounting-Lite 2.0), inhibition rate. The following applies: 24 h post infection, 1 h compound pre-incubation, 10 µM, inhibitor.

For the compound `C[S+]([O-])CCCC/C(=N\OS(=O)(=O)O)S[C@@H]1O[C@H](CO)[C@@H](O)[C@H](O)[C@H]1O` (stereo partly drawn) [Glucoraphanin], the “OC43 Inhibition rate” value was -2.3%. As to `CC(C)=CCC[C@](C)(O)[C@H]1CC[C@]2(C)[C@@H]1[C@H](O)C[C@@H]1[C@@]3(C)CC[C@H](O)C(C)(C)[C@@H]3[C@@H](O[C@@H]3O[C@H](CO)[C@@H](O)[C@H](O)[C@H]3O[C@@H]3OC[C@@H](O)[C@H](O)[C@H]3O)C[C@]12C` [Notoginsenoside R2], the “OC43 Inhibition rate” value is 0.5%. As to `CSSSC` [Dimethyl trisulfide], the “OC43 Inhibition rate” value is given as -0.3%. Still for that read-out and setting: in the case of `COc1ccc2cc3[n+](cc2c1O)CCc1cc2c(cc1-3)OCO2` [Berberrubine (chloride)] it was -0.4%; in that of `CC1(C)O[C@H]1COc1c2ccoc2cc2oc(=O)ccc12` [Oxypeucedanin], 0.5%; in that of `C[C@@H]1O[C@@H](O[C@@H]2C(=O)c3c(O)cc(O)cc3O[C@@H]2c2ccc(O)c(O)c2)[C@H](O)[C@H](O)[C@H]1O` [Isoastilbin], 4.2%. On the same count and under the same terms, the result for `C/C=C/C[C@@H](C)[C@@H](O)[C@H]1C(=O)N[C@@H](C(C)C)C(=O)N(C)CC(=O)N(C)[C@@H](CC(C)C)C(=O)N[C@@H](C(C)C)C(=O)N(C)[C@@H](CC(C)C)C(=O)N[C@@H](C)C(=O)N[C@H](C)C(=O)N(C)[C@@H](CC(C)C)C(=O)N(C)[C@@H](CC(C)C)C(=O)N(C)[C@@H](C(C)C)C(=O)N1C` [Cyclosporin D] reads 68%.

On to `O=C1O[C@H]([C@@H](O)CO)C(O)=C1OP(=O)(O)O` [L-Ascorbic acid 2-phosphate (trisodium)], for which the “OC43 Inhibition rate” value came to 9.8%.

Take `CCCCCCCCCCCCCCCCCCC(=O)O` [Nonadecanoic acid]: the “OC43 Inhibition rate” value is recorded as -0.5%. The same measure, in the same setting: in the case of `COC(=O)C1=C(O)c2ccccc2C(=O)[C@]1(CC=C(C)C)C1=CC(=O)c2ccccc2C1=O` [Rubipodanone A] it was 58.8%.

With `CC(C)=CCC1=CC(=O)c2ccccc2C1=O` [Deoxylapachol], the “OC43 Inhibition rate” value amounted to 3.8%.

Turning to `CC(C)=CCC1=C(O)C(=O)c2ccccc2C1=O` [Lapachol], the “OC43 Inhibition rate” value stood at 27.9%.

As for `Nc1ncnc2c1ncn2[C@@H]1O[C@H](COP(=O)(O)O)[C@@H](O)[C@H]1O` [Adenosine monophosphate], the “OC43 Inhibition rate” value (OC43 Inhibition rate, 24 h) is listed as 0%. On the same count and under the same terms, the result for `C1CCN2C[C@H]3C[C@H](CN4CCCC[C@@H]34)[C@H]2C1` [(+)-Sparteine] reads 6%.

For the compound `C=C(C)[C@H](CC=C(C)C)Cc1c(O)cc(OC)c2c1O[C@H](c1ccc(O)cc1OC)CC2=O` [(2S)-2'-Methoxykurarinone], the “OC43 Inhibition rate” value is on record as 98.5%.

With `C=C(C)[C@H](CC=C(C)C)Cc1c(O)cc(OC)c2c1O[C@H](c1ccc(O)cc1O)CC2=O` [Kurarinone], the “OC43 Inhibition rate” value was 0%. Regarding `C=C(C)[C@H](CC=C(C)C)Cc1c(O)cc(O)c2c1O[C@H](c1ccc(O)cc1O)CC2=O` [sophoraflavanone G], the “OC43 Inhibition rate” value is reported as 39.8%. On the same count and under the same terms, the result for `CC1(C)CC[C@]2(C(=O)O[C@@H]3O[C@H](CO)[C@@H](O)[C@H](O)[C@H]3O)CC[C@]3(C)C(=CC[C@@H]4[C@@]5(C)CC[C@H](O[C@@H]6O[C@H](C(=O)O)[C@@H](O)[C@H](O)[C@H]6O[C@H]6OC[C@@H](O)[C@H](O)[C@H]6O)C(C)(C)[C@@H]5CC[C@]43C)[C@@H]2C1` [Pseudoginsenoside RT1] reads 0.7%. Still for that read-out and setting: in the case of `O=c1c2cc(O[C@@H]3O[C@H](CO)[C@@H](O)[C@H](O)[C@H]3O)c(O)cc2oc2cc(O)c([C@@H]3O[C@H](CO)[C@@H](O)[C@H](O)[C@H]3O)c(O)c12` [Neomangiferin] it was 3%; in that of `COC[C@@H](Cc1ccc(OC)c(OC)c1)[C@@H](COC)Cc1ccc(OC)c(OC)c1` [Phyllanthin], 0.2%; in that of `C/C=C(/C)C(=O)O[C@H]1C(C)=C[C@]23C(=O)[C@@H](C=C4COC(C)(C)O[C@H]4[C@]12O)[C@H]1[C@@H](C[C@H]3C)C1(C)C` [Ingenol-5,20-acetonide-3-O-angelate], 69.8%. Consider `CC1=C[C@]23C(=O)[C@@H](C=C4COC(C)(C)O[C@H]4C2(O)[C@H]1O)[C@H]1[C@@H](C[C@H]3C)C1(C)C` (stereo partly drawn) [Ingenol-5,20-acetonide], for which the “OC43 Inhibition rate” value is given as -2.5%.

With `C/C=C(/C)C(=O)O[C@H]1C(C)=C[C@]23C(=O)[C@@H](C=C(CO)[C@@H](O)[C@]12O)[C@H]1[C@@H](C[C@H]3C)C1(C)C` [Ingenol Mebutate], the “OC43 Inhibition rate” value worked out at 1.1%. Still for that read-out and setting: the result for `Cc1cc(=O)c2c(O)c3c(cc2o1)OC(C)(C)[C@@H](O[C@@H]1O[C@H](CO)[C@@H](O)[C@H](O)[C@H]1O)C3` [Sec-O-Glucosylhamaudol] reads -0.4%.
